Here are results for 40 compounds from PubChem BioAssay (Tox21).

Active and inactive are the calls of the source. Calls come from the whole dose curve; as a rule, active = well fitted curve in the direction sought with a large enough effect in the repeat runs; inconclusive = weak or mixed curves; inactive = flat fitted curve, though single readings scatter.

A short description of the experiment: qHTS assay to test for compound auto fluorescence at 590 nm (red) in HEK293 cell free culture (AID 720683). The following applies: cell-free medium autofluorescence, Ex540/Em590 red; series mostly up to 91.3 µM. From the text:
U.S. Tox21 Program National Center for Advancing Translational Sciences [NCATS] NIH Chemical Genomics Center [NCGC] U.S. Environmental Protection Agency [EPA] National Institutes of Environmental Health Sciences [NIEHS] National Toxicology Program [NTP] U.S. Food and Drug Administration [FDA] Tox21 Assay Overview: Compound auto fluorescence often interferes with screening of the compound library against various biological targets and signaling pathways. Some of these compounds may have fluorophoric properties. Such properties may interfere with the assay outputs resulting in false positives and/or negatives. To decrease such complications and ensure the compound activities are relevant in terms of biological response, the Tox21 10K compound library was screened for auto fluorescence. From the fluorophores used as reporter signals in our screening assays, the auto fluorescence equivalencies of compounds against three fluorophores have been evaluated: Triamterene, Fluorescein and Rose Bengal sodium for blue, green and red fluorescence, respectively. The fluorescence intensities were measured using Excitation/Emission wavelengths at 405/460nm, 485/535nm and 540/590nm for blue, green and red labels, respectively. This assay includes the red fluorescence data.
Tox21 Assay Protocol Summary: 5 uL of culture medium (DMEM containing 10% FBS) per well was dispensed into black wall/clear bottom 1536-well plates using a Multidrop Combi Dispenser (ThermoFisher Scientific, Waltham, MA). After 23 nL compound or DMSO vehicle was transferred into assay plate by a pintool work station (Kalypsys, San Diego, CA), fluorescence intensities in the assay plates were measured by an Envision (PerkinElmer, Shelton, CT) plate reader using three labels for measuring blue, green and red fluorescence at […] 460, 535 and 590nm respectively.
`O=C(O)CCCCCCCCCCC(=O)O`: the compound was called inactive.
In the case of `CCCCCCCC(=O)OC` it was “inactive”; in that of `COc1cc(Cc2cnc(N)nc2N)cc(OC)c1OC`, “inactive”; in that of `CCCCCC1=CCCC1=O`, “inactive”.
For `CCCCCCCCCCCCc1ccccc1`, the result was inactive.
For the compound `C[Si](O[Si](C)(C)C)O[Si](C)(C)C`, the compound was called inactive.
As to `CC(=O)Nc1ccccc1`, the call was inactive.
Consider `O=C=NCCCCCCN=C=O`, for which the compound was called inactive.
In the case of `Cc1cnc(C(=O)NCCc2ccc(S(=O)(=O)NC(=O)NC3CCCCC3)cc2)cn1` it was “inactive”; in that of `CCOC(=O)NNc1nncc2ccccc12`, “inactive”.
For `CCCCCOC(C)=O` the value was “inactive”.
With `NNc1nncc2ccccc12`, the call was inactive.
In the case of `O=C(O)[C@H](O)[C@@H](O)[C@H](O)[C@H](O)CO` it was “inactive”; in that of `CN(C)CCC(c1ccccc1)c1ccccn1` (stereo not given), “inactive”; in that of `Cc1ccc(S(N)(=O)=O)cc1`, “inactive”.
For `C=CCNC(N)=S` the value was “inactive”.
In the case of `CCC(O)OCCCOC` (stereo not given) it was “inactive”; in that of `CCCCCCCCC/C=C/CC1CC(=O)OC1=O` (stereo not given), “inactive”.
`COc1ccc2cc([C@H](C)C(=O)O)ccc2c1`: the call was inactive.
Regarding `CC1=C(C)S(=O)(=O)CCS1(=O)=O`, the outcome was inactive.
Regarding `COc1ccc(NC(C)=O)cc1N`, the compound was called inactive.
For `O=C(O)CCCC[C@@H]1SC[C@@H]2NC(=O)N[C@@H]21` the value was “inactive”.
In the case of `CCCCC(CC)COC(=O)C(C#N)=C(c1ccccc1)c1ccccc1` (stereo not given) it was “inactive”; in that of `CCCCC(CC)CO` (stereo not given), “inactive”; in that of `CC[C@H](C)C(=O)O[C@H]1C[C@@H](C)C=C2C=C[C@H](C)[C@H](CC[C@@H]3C[C@@H](O)CC(=O)O3)[C@H]21`, “inactive”.
For `c1c[nH]cn1` the value was “inactive”; for `C#CCN(C)Cc1ccccc1`, “inactive”; for `Cc1cccc(O)c1`, “inactive”.
Regarding `OCc1cccnc1`, the call was inactive.
On to `O=C(OCCOCCOC(=O)c1ccccc1)c1ccccc1`, for which the call was inactive.
Take `CCC(O)OC(O)CC` (stereo not given): the outcome was inactive.
For `CC(=O)Nc1cccc(O)c1` the value was “inactive”.
In the case of `C=CCOC(=O)c1ccccc1C(=O)OCC=C` it was “inactive”; in that of `CC(=O)OCC(=O)[C@@]12N=C(C)O[C@@H]1C[C@H]1[C@@H]3CCC4=CC(=O)C=C[C@]4(C)[C@H]3[C@@H](O)C[C@@]12C`, “inactive”.
On to `C/C=C1/CC2C=CC1C2` (stereo not given), for which the compound was classed as inactive.
In the case of `Nc1cc([N+](=O)[O-])ccc1O` it was “inactive”; in that of `Fc1ccc(Br)cc1`, “inactive”; in that of `CC1CCC(C(C)C)C(O)C1` (stereo not given), “inactive”.
Consider `C[C@H]1C[C@@H]2[C@H]([C@@H](O)C[C@@]3(C)[C@H]2CC[C@]3(O)C(=O)CO)[C@@]2(C)C=CC(=O)C=C12`, for which the result was inactive.
In the case of `CN(C)CCOCCN(C)C`, the compound was classed as inactive.
